Most compounds without a hit are left out; they make up all but 5% or so of the library.
SENP8 block-1: inhibitors of human SENP8 protease | purified SENP8, Z-RLRGG-aminoluciferin cleavage, luminescence | 330,000 compounds, 1.2% hits | inhibition, % at 10 µM | Q96LD8; in the data active means inhibition above about 50%
Target sequence (Q96LD8 whole entry, looked up): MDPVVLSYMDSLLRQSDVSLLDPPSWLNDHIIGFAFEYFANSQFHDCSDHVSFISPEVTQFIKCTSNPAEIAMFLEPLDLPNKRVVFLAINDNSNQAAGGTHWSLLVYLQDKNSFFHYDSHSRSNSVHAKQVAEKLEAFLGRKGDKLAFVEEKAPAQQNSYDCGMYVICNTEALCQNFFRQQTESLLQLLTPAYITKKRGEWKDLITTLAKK
SENP7 inh: blocks the human protease SENP7; Q9BQF6; recombinant SENP7, Z-RLRGG-aminoluciferin luminescence, 40 min; inhibition, % at 5 µM; 330,000 compounds, 1.5% hits;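 active means inhibition above about 50% at the single test dose, limit read from the data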;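 further: plate controls were DMSO with enzyme for no effect and no enzyme buffer wells for full effect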
EBI2 antag: blocks human EBI2 receptor beta-arrestin signaling. EBI2 beta-arrestin recruitment, luminescence, 7a,25-OHC stimulated. inhibition, % at 5 µM. 360,000 compounds, 0.81% hits. AID 651636; in the data active means inhibition above about 38%;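 further: enzyme fragment complementation signal reports receptor beta-arrestin coupling in cells; 0% = agonist plus DMSO wells and 100% = wells without agonist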
Target sequence (P32249 whole entry, looked up, the tested form may be a part): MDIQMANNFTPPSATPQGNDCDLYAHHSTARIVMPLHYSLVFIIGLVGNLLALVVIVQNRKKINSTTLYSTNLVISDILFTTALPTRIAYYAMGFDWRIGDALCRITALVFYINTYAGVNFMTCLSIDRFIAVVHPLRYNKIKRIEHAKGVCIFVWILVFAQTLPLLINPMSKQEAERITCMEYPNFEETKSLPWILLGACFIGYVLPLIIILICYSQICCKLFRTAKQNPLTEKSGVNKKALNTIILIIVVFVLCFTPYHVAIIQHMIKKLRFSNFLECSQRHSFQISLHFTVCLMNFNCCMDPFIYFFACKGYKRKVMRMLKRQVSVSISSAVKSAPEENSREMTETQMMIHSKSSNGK
AHR act: activators of human aryl hydrocarbon receptor; activation, % at 5 µM; AHR-responsive luciferase reporter cells, luminescence; 320,000 compounds, 2.5% hits; AID 2796; in the data active means activation above about 47%;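 further: 0% = vehicle wells and 100% = reference agonist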
SENP6 inh: inhibitors of human SENP6 protease; Q9GZR1; Recombinant SENP6 catalytic domain, aminoluciferin luminescence; inhibition, % at 10 µM; 330,000 compounds, 1.8% hits; AID 2599;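 active means inhibition above about 50% at the single tested dose, limit read from the data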;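 further: plate controls were DMSO wells with enzyme for no effect and DMSO wells lacking enzyme for full effect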
SENP8 block-2: inhibitors of human SENP8 protease. recombinant SENP8, Nedd8 substrate fluorescence. inhibition, % at 20 µM. 360,000 compounds, 0.64% hits. AID 602440; in the data active means inhibition mostly above about 40%, no sharp cut-off; inactive means mostly below about 27%
EBI2 conf: confirmation of human EBI2 receptor antagonists | shares compounds with EBI2 antag | EBI2 beta-arrestin luminescence, 7a,25-OHC antagonism | inhibition, % at 5 µM | 2,400 compounds, 29% hits;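 active means inhibition of at least 50%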
EBI2 agonist: activates EBI2, counter-screen for EBI2 antagonists; 2,400 tested, under 10 active; EBI2-expressing cells, agonist mode, luminescence, 60 min; 0% vehicle, 100% 7α,25-dihydroxycholesterol control; activation, % at 5 µM; AID 652000; shares compounds with EBI2 antag;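 active means activation of at least 50%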
bGal counter: counter-screen for EBI2 antagonists: E. coli beta-galactosidase inhibition | purified beta-galactosidase, luminescent Galacton Star, 15 min | 2,400 compounds, 1% hits | inhibition, % at 5 µM | AID 652176 | shares compounds with EBI2 antag;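 active means replicate-average signal at least 3 plate SD below neutral wells, shown as high inhibition, flagging enzyme-inhibiting false positives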;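 further: 0% = DMSO wells with enzyme and 100% = wells lacking enzyme; higher means stronger loss of beta-gal luminescence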
Active calls of the source: *; x = not tested or not shown.

SMILES | SENP8 block-1 | SENP7 inh | EBI2 antag | AHR act | SENP6 inh | SENP8 block-2 | EBI2 conf | EBI2 agonist | bGal counter
Cc1ccc(S(=O)(=O)N2CCN(C(=O)c3cc4c(s3)CCCC4)CC2)c(C)c1 | 3 | 0 | 68* | -2 | -5 | 8 | 34 | -1 | -11
Cc1cc(NC(=O)c2cccs2)n(-c2ccccc2)n1 | -12 | -4 | 2 | 0 | -4 | 4 | x | x | x
O=C1CN(C(=O)COC(=O)CNS(=O)(=O)/C=C/c2ccccc2)c2ccccc2N1 | 1 | 2 | -2 | -1 | 12 | 1 | x | x | x
CSCCC(NC(=O)COc1ccccc1)C(=O)NCc1cccs1 (stereo unspecified) | -7 | 11 | 6 | 3 | -10 | 2 | x | x | x
O=C(Nc1ccc(Oc2ccccc2)nc1)C1CCCCN1Cc1cccc(O)c1 (stereo unspecified) | 5 | 1 | 93* | 6 | 1 | 10 | 74* | 0 | 7
O=C(NCCc1ccc(Cl)cc1)c1ccc(CS(=O)Cc2ccc(Cl)cc2)o1 (stereo unspecified) | 0 | 9 | 68* | 2 | 12 | 16 | 54* | -2 | -8
CCc1nnc(N/N=C/c2ccc(-c3ccc([N+](=O)[O-])cc3)o2)n1N | 8 | 3 | -14 | 24 | 13 | 30 | x | x | x
CCOC(=O)c1ccc(S(=O)(=O)N2CCN(C(=O)c3cc4ccccc4o3)CC2)cc1 | 0 | -3 | 91* | x | -1 | 5 | 59* | 0 | 2
CN(C)S(=O)(=O)c1ccc(C(=O)Nc2ccc(Cl)cc2)cc1 | -2 | -4 | 53* | -6 | -6 | 3 | 50* | 3 | -3
CCOc1ccccc1N1CCN(C(=O)c2cc3cc(OC)ccc3[nH]2)CC1 | 2 | 8 | 52* | 19 | 5 | -127 | 30 | -1 | -14
Cc1cc(C)c2oc(C(=O)N3CCN(Cc4ccccc4)CC3)cc(=O)c2c1 | 10 | -2 | 58* | 2 | 18 | 10 | 32 | -1 | -10
CC1Cc2ccccc2N1S(=O)(=O)c1cccc(C(=O)N2CCN(c3ncccn3)CC2)c1 (stereo unspecified) | -5 | 3 | 13 | 8 | -4 | -24 | x | x | x
COc1cc(CC(=O)OCC(=O)NCC(C)C)cc(OC)c1OC | 3 | -3 | 2 | -1 | 0 | 11 | x | x | x
Cc1ccc2c(c1)C(CCN)C(=O)N2Cc1ccccc1 (stereo unspecified) | 0 | 10 | 52* | 1 | 2 | 8 | 40 | -3 | 46*
O=C1NC(=O)C2(CCCC2C(=O)O)N1 (stereo unspecified) | x | x | -1 | x | x | 9 | x | x | x
Cc1ccc(NCC(=O)N2CCN(S(=O)(=O)c3ccccc3)CC2)cc1F | 11 | 1 | 87* | x | 0 | 9 | 48 | -1 | -9
Cc1noc(C)c1COc1ccccc1C(=O)N1CCN(S(=O)(=O)c2ccccc2F)CC1 | -10 | 3 | -5 | 0 | 2 | 7 | x | x | x
CC(=O)Nc1ccc(CN2C(=O)C(Cc3ccccc3)ON=C2c2ncccc2C)cc1 (stereo unspecified) | x | x | 0 | x | x | 6 | x | x | x
C(=C\c1ccccc1)/CN1CCN(C(c2ccccc2)c2nnnn2-c2ccc3c(c2)OCCO3)CC1 (stereo unspecified) | x | x | 51* | x | x | 11 | 38 | 0 | 7
CCn1cc(C(=O)N2CCN(c3ccc(C(C)=O)cc3)CC2)c2cc(OC)c(OC)cc2c1=O | -2 | -10 | -8 | 0 | 1 | -124 | x | x | x
O=C(NC(=S)N1CCN(C/C=C/c2ccccc2)CC1)c1ccco1 | -4 | -5 | 20 | 0 | 2 | 4 | x | x | x
Cc1nn(Cc2ccc(F)cc2)c(Cl)c1/C=N/NC(=O)c1ccccc1 | -2 | 4 | -1 | 15 | 5 | 10 | x | x | x
CCOc1ccc(-c2cn(-c3ccc(OC)cc3)c(SC)n2)cc1 | -17 | -11 | 65* | 3 | 15 | 12 | 26 | -1 | -12
O=C(COc1ccc(Br)cc1)N1CCN(c2ccccc2)CC1 | -9 | -3 | 82* | -2 | 3 | 11 | 67* | 0 | 8
O=C(c1ccco1)N1CCN(CC(O)COc2ccc(Br)cc2)CC1 (stereo unspecified) | 2 | 2 | 51* | 1 | 0 | 12 | 3 | -2 | -6
SMILES | SENP8 block-1 | SENP7 inh | EBI2 antag | AHR act | SENP6 inh | SENP8 block-2 | EBI2 conf | EBI2 agonist | bGal counter
O=C1NC(c2cccc3ccccc23)Nc2ccccc21 (stereo unspecified) | x | x | -21 | x | x | -470 | x | x | x
COc1cc(/C=C(\C#N)C(N)=O)ccc1OS(=O)(=O)c1ccc(C)cc1 | -9 | 1 | 52* | 1 | -3 | -9 | 56* | 1 | -7
Cc1ccccc1Cn1nnc(C(=O)Nc2cccc(C)c2C)c1N | -4 | -14 | 43* | -2 | -9 | 20 | 18 | 1 | 2
CCN(CC)C(=O)CSc1nnc(-c2cc(-c3ccc(Cl)cc3)nc3ccccc23)o1 | 0 | 6 | 33 | 10 | -12 | -252 | x | x | x
COc1ccccc1N1CCN(C(=O)/C=C/c2ccccc2)CC1 | 5 | 0 | 84* | 1 | 4 | 28 | 59* | -1 | -12
CCC(C)(C)C1CCc2[nH]nc(C(=O)NC3CCCCC3)c2C1 (stereo unspecified) | -2 | 3 | 43* | 6 | 7 | 14 | 14 | 0 | -4
N#Cc1c(Nc2ccccc2)c(/C=N/NCCO)c[nH]c1=O | 2 | 5 | -1 | 5 | -17 | 8 | x | x | x
CCOc1ccccc1NC(=O)CCC(=O)Nc1ccccc1OCC | -2 | 4 | 2 | 14 | 0 | 28 | x | x | x
O=C(/C=C/c1ccc([N+](=O)[O-])cc1)N1CCN(Cc2ccccc2)CC1 | -10 | -11 | 90* | 2 | -7 | 22 | 64* | 1 | -10
O=C(COc1ccc(Cl)cc1Br)N1CCN(S(=O)(=O)c2ccccc2)CC1 | -2 | -6 | 29 | x | -23 | 13 | x | x | x
CN(C)Cc1c(O)ccc2c(=O)c(-c3ccccc3Cl)c(C(F)(F)F)oc12 | -2 | 12 | 5 | -1 | 3 | -89 | x | x | x
c1ccc2c(c1)Oc1cccc3cccc-2c13 | -2 | 5 | -9 | -2 | -7 | -457 | x | x | x
Cc1ccc(CNC(=O)C2CCN(C(=O)Nc3ccc(C)cc3)CC2)cc1 | -6 | 1 | 62* | x | -13 | 11 | 29 | 0 | 10

Screening results deposited in PubChem by several laboratories.
